Screening results deposited in PubChem by National Center for Advancing Translational Sciences (NCATS).
Compounds with a hit are over-represented: about 8.3% of the library has one in this group of screens.
Giardia FBPA inh: Giardia lamblia aldolase inhibition; hit rate 0.71% among 290,000; Potency, µM (series often up to 59.6 µM), inactives show at the top dose activity, negative = inhibition, most hits filed as inhibitors; purified Giardia FBPA; AID 2451; also: potency is read from the fitted curve at half-maximal effect; nearly all actives have a fitted effect of over 55% in size
Target sequence (A8B2U2 whole entry, looked up): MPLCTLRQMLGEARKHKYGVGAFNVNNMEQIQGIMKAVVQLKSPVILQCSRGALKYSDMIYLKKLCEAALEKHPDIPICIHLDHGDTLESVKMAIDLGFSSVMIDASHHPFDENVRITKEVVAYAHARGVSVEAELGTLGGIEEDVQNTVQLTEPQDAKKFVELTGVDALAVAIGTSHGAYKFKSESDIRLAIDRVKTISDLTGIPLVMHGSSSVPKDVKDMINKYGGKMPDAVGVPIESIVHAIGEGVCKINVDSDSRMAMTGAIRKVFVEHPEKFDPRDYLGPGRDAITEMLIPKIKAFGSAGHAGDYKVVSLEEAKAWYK
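40 nM FBPA preincubated 10 min at RT with compound (up to 57.5 uM final), then substrate plus GAPDH/TPI/NAD/arsenate coupling and diaphorase/resazurin added. Fluorescence read after 20 min at RT, 525/598 nm.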
HCMV inh: inhibitors of human cytomegalovirus | HFF cells, HCMV-luciferase reporter, 72 h; active compounds read low | activity change, negative = inhibition, % at 57.5 µM | hit rate 4.5% among 410,000 | AID 1259415; in the data active = activity change below about -60%; inconclusive = no clear call, values can overlap the other calls; inactive = above about -39%
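Two compound doses tested in HFFs infected with HCMV-luciferase, MOI 1 PFU/cell, 72 h at 37C. Lysate luminescence read with OneGlo; data normalized against buffer-only and 10uM Salinomycin inhibitor controls.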
HCV inhibitor: blocks hepatitis C virus; AID 651820; hit rate 3.4% among 340,000; Huh7.5.1 HCVcc-Cre infection, luciferase reporter, 44 h; Potency, µM (series often up to 41.8 µM), for inactives: top-dose activity change, negative = inhibition, hits mostly inhibitors; also: potency is read from the fitted curve at half-maximal effect
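Compounds are dispensed onto cells plated 4 h earlier at 1,000 per well, with HCVcc-Cre virus (about 0.5 moi) added next. Following 44 h of culture, luminescent signal is measured for 15 sec after 15 min with substrate at room temperature.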
FMDV inh: blocks foot and mouth disease virus. FMDV antiviral cell-based qHTS. Potency, µM (highest dose often 57.9 µM), without a hit: at the top dose activity change, negative = inhibition, usual class: inhibitors. hit rate 1.2% among 410,000; calls by dose curve; tested in HEK293T cells; also: read-out not given here; potency is read from the fitted curve at half-maximal effect; nearly all actives have a fitted effect of over 45% in size
MARV entry inh: Marburg virus entry inhibition; Marburg virus pseudotyped entry inhibition, cell reporter; hit rate 1.8% among 300,000; Potency, µM (titrated, usually from 37.8 µM), without a hit: top-dose activity change, negative = inhibition, most hits filed as inhibitors; calls by dose curve; tested in HEK293 cells; also: potency is read from the fitted curve at half-maximal effect
Lassa entry inh: Lassa virus entry inhibition. Lassa virus pseudotype entry inhibition, cell reporter. Potency, µM (top dose mostly 37.9 µM), without a hit: at the highest dose activity change, negative = inhibition, most hits filed as inhibitors. hit rate 1.2% among 300,000. AID 540256; calls by dose curve; tested in HEK293 cells; also: potency is read from the fitted curve at half-maximal effect; nearly all actives have a fitted effect of over 50% in size
The depositor's hits bear a star; ? = inconclusive; · = no result given; [ ] = remark or other dose. Unless noted, calls follow the shape of the dose curve; as a rule, active = well fitted curve in the direction sought with a large enough effect; inconclusive = small, poorly fitted or top-dose-only effect, or another doubt; inactive = no such curve, though single readings can be large; an effect the other way counts as inactive or inconclusive. % is scaled to controls: 0 for no effect and ±100 for the full control effect.

SMILES	Giardia FBPA inh	HCMV inh	HCV inhibitor	FMDV inh	MARV entry inh	Lassa entry inh
O=C(OCn1ncc(Br)c(Br)c1=O)c1ccccc1Cl	0.1%	·	?	14.1µM*	10µM*	11.2µM*
Cc1onc(-c2c(Cl)cccc2Cl)c1C(=O)c1c[nH]c(C(=O)NCC2CCCO2)c1 (stereo not drawn)	0.0%	-6.5	11.2µM*	?	?	8.91µM*
FC(F)Oc1ccc(/C=N/n2c(Cc3ccc(Br)cc3)n[nH]c2=S)cc1	20.2%	-28.2	-5.6%	-19.9%	-1.9%[46.1 µM]	5.01µM*
Cc1ccccc1OCC(O)CNC1CCC(NCC(O)COc2ccccc2C)CC1 (stereo not drawn)	-2.3%	-99.6*	?	?	1.12µM*	?
O=C(Oc1ccccc1)N1CCC[C@@]2(CCN(c3ncccn3)C2)C1	7.2%	·	·	-10.9%	·	·
Clc1cccc(CN2CCc3c([nH]c4ccccc34)C2)c1	?	57.3	?	-16.9%	8.91µM*	?
O=C(CSc1nc2ccccc2[nH]1)Nc1nc(-c2ccc(Br)cc2)cs1	-0.7%	23.1	-29.7%	22.4µM*	?	?
O=C(CCNS(=O)(=O)c1ccccc1C(F)(F)F)N1CCN(C(c2ccccc2)c2ccccc2)CC1	·	-18.6	?	?	7.08µM*	?
Cc1ccc(SCCNC(=O)c2ccc(C)c(S(=O)(=O)Nc3cccc(C)c3)c2)cc1	0.8%	-69.7*	-19.4%	·	?	?
CC(C)Oc1ccc(CCC(=O)N/N=C/c2ccc3c(c2)OCO3)cc1	3.5%	-28.6	-5.6%	5.7%	-17.3%[46.1 µM]	?
CN(CC1CCCO1)S(=O)(=O)c1ccc(C(=O)Nc2nc(-c3ccccn3)cs2)cc1 (stereo not drawn)	-7.2%	·	4.47µM*	28.2µM*	?	?
CCN(CC)C(=O)c1oc2ccc(S(=O)(=O)N3CCCCCC3)cc2c1C	-3.8%	?	25.1µM*	?	?	?
O=C(O)C1CSC(c2ccccc2Cl)N1C(=O)c1ccc(Cl)cc1 (stereo not drawn)	22.2%	-61.0*	10.2%	-23.2%	?	-1.9%
CC(C)(C)C1CCC(=NNC(=O)CN(c2ccccc2)S(=O)(=O)c2ccccc2[N+](=O)[O-])CC1 (stereo not drawn)	-3.0%	-17.5	10.8%	-26.2%	3.9%	8.5%
COc1ccc(-n2cc(-c3ccc(OC(F)F)cc3)[n+]3c2CCCCC3)cc1	1.4%	-84.9*	-23.3%	?	·	·
COc1ccc2c(c1)c(CC(=O)NCc1ccc3c(c1)OCO3)c(C)n2C(=O)c1ccc(Cl)cc1	2.1%	·	·	·	?	·
Cc1ccc(N/C(SCc2ccccc2C)=C(/C#N)C(=O)NCc2ccco2)cc1C	-8.6%	-18.3	?	-26.7%	?	?
COc1ccc2[nH]c(-c3ccc(C)cc3)cc(=O)c2c1	2.3%	·	-8.0%	-33.8%	?	4.11µM*
CCOC(=O)C1CCN(C(=O)CC(C)S(=O)(=O)c2ccc3c(c2)NC(=O)CO3)CC1 (stereo not drawn)	·	69.8	2.1%	-21.1%	1.4%[46.1 µM]	14.7%[46.1 µM]
O=C(N/N=C1/C[C@@H](O)[C@@H](O)[C@@H]2[C@@H]3C(=O)N(C[C@@H]4CCCO4)C(=O)[C@H]3CC[C@@H]12)OCc1ccccc1	1.2%[12.9 µM]	·	·	·	-4.7%[14.2 µM]	·
Cc1ccc(CCNC(=O)C(CC(C)C)NS(=O)(=O)c2ccc3c(c2)oc(=O)n3C)cc1 (stereo not drawn)	·	-6.9	·	-5.1%	-1.7%[46.1 µM]	?
CC(C)CCNC(=O)CN1C(=O)c2cccnc2Sc2ccccc21	·	26.6	·	-6.9%	·	6.4%[46.1 µM]
CCn1nnc2cc(C(=O)Nc3ccc(Cl)cc3C)ccc21	·	5.3	·	4.2%	·	6.3%[46.1 µM]
Cc1nnn(-c2nonc2N)c1C(=O)N/N=C/c1cccc2ccccc12	4.0%	-65.1*	?	-3.7%	?	-3.5%
O=Cc1cnc(N2CCN(c3ccccc3)CC2)s1	-1.0%	13.9	5.0%	-1.9%	?	2.2%[46.1 µM]
CN(C)c1ccc(-c2noc(-c3ccccc3O)n2)cc1	2.8%	55.0	-1.3%	-22.8%	?	5.8µM*
C#CCN(C[C@@H]1[C@@H](OC(=O)NCC2CCCCC2)[C@@H](OC(=O)NCC2CCCCC2)Cn2c(=O)ccc(=O)n21)S(=O)(=O)c1ccc(C)cc1	·	-102.2*	·	10µM*	·	·
Cn1c(-c2cccc(F)c2)nc2c1c(=O)[nH]c(=O)n2Cc1ccccc1	-3.1%	30.8	0.2%	1.5%	-0.3%[46.1 µM]	8.91µM*
CCOc1ccc2nc(NC3=NCN(Cc4ccco4)CN3)nc(C)c2c1	-2.1%	·	·	·	·	·
Oc1cc(-c2cccs2)cc2c1OCCN(Cc1cn[nH]c1-c1ccc(Cl)cc1)C2	·	·	·	1.2%	·	·
